High-throughput results as filed in PubChem BioAssay.
MsrA inhibitor – inhibits bovine methionine sulfoxide reductase A; purified bovine MsrA, absorbance read-out; inhibition, % at 15.5 µM; 0.75% of 360,000 active; in the data active = inhibition above about 4.5%;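 also: 0% = vehicle wells with enzyme and 100% = reference inhibitor wells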
MsrA act – activators of bovine methionine sulfoxide reductase A; purified bovine MsrA, absorbance read-out; activation, % at 10.6 µM; 0.3% of 360,000 active; AID 602163; in the data active = activation above about 7.5%;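 also: 0% = vehicle and 100% = reference activator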
ABCB6 inh MLPCN – blocks the human ABCB6 transporter. fluorescence ratio to DMSO, % at 10 µM. K562-ABCB6 porphyrin accumulation, flow cytometry, 1 h; stronger effect = lower value. 0.19% of 360,000 active. AID 602162;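 active = fluorescence ratio to DMSO below 75%, the collection mean minus 3 SD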;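 also: signal is porphyrin accumulated inside mitochondria; 100% equals median channel fluorescence of DMSO control wells; lower ratio means ABCB6 inhibition with less porphyrin fluorescence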
SMARCA2 activ – activators of SMARCA2 function; MG213 cells, MMTV-luciferase reporter, dexamethasone, overnight; activation, % at 9.1 µM; 1% of 370,000 active; AID 652017; in the data active = activation above about 7.8%;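 also: 0% = vehicle wells and 100% = reference activator wells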
* = called active by the depositor; . = no result given; ! = repeats disagree. A selection: hits, their analogues and other compounds. The true share with any hit is near 2.1%.

SMILES	MsrA inhibitor	MsrA act	ABCB6 inh MLPCN	SMARCA2 activ
Cc1ccc(OCCSc2nc(N)cc(N)n2)cc1	-1	-2	87	6
CN(c1cccnc1)c1ccc(NC(=O)Cc2cn(Cc3ccccc3)c3ccccc23)cc1Br	0	.	.	-5
COc1ccccc1CNC(=O)NCCCN1CCN(c2ccc(F)cc2)CC1	.	.	.	-3
C=CCN1N=C(/C=C/c2ccc(C)cc2)CCC1=O	4.6*	-9	103	2
CCOC(=O)N1CCN(C(=O)C[C@H]2C[C@@]3(C(=O)OC)C(=C[C@H](C4CCCC4)O[C@@H]3C)N(CCC3=CCCCC3)C2=O)CC1	.	.	.	-2
Fc1ccc(NCc2nnc(SCc3nnc(-c4ccccc4)o3)n2CC2CCCO2)cc1 (centres undefined)	0	-1	97	-3
O=C1OC(c2cccs2)=N/C1=C/c1ccc(-c2cccc(C(=O)O)c2)o1	4	-5	104	3
CC(Cc1ccccc1)NC(=O)c1ccc([N+](=O)[O-])cc1 (centres undefined)	-1	-3	97	7.8*
COc1ccc(NC(=O)C2=CC(c3ccco3)=NS(=O)(=O)N2C)cc1	3	-1	95	0
OC(c1ccccc1)(c1ccccc1)C1CCN(CCCNc2ccc(Cl)cc2Cl)CC1	.	.	.	-3
COCCCNc1nc2c(c(=O)[nH]c(=O)n2C)n1CCCc1ccccc1	-1	-3	93	7.9*
CCOC(=O)c1nnsc1-c1ccc(-c2snnc2C(=O)OCC)cc1	0	-1	94	-3
COC(=O)c1cc(-c2ccc(F)cc2OCc2ccccc2)c(=O)n2c1CCC2	.	.	.	-3
CCOC(=O)[C@H](Cc1ccccc1)NC(=O)[C@H]1C[C@@]2(N3CCCCC3)c3ccccc3N(C(=O)OC(C)(C)C)[C@H]2N1C(=O)OC(C)(C)C	.	.	.	-4
Cc1ccccc1NC(=O)OC1CCC12CCCCC2 (centres undefined)	.	.	.	-4
CCOC(=O)CNC(=O)CSc1nnc(-c2ccc(C(C)(C)C)cc2)n1-c1ccc(Cl)cc1	.	.	.	1
CCOCCn1c2ccccc2c2nc3ccccc3nc21	4.7*	-2	99	3
O=c1c2cc3cccnc3nc2ncn1CCc1c[nH]c2ccccc12	.	.	.	-6
Cc1ccc(C=Cc2ccccn2)cc1	0	-2	95	1
COC(=O)C[C@H]1CC[C@H]2[C@H](COc3ccc(NC(=O)Nc4ccccc4F)cc3C(=O)N2C)O1	.	.	.	7.9*
C=CCN1[C@@H](C)COc2cc(N3CCSCC3)ccc2S1(=O)=O	.	.	.	7
CC1CCN(c2oc(-c3ccc(F)cc3)nc2C#N)CC1	1	-6	96	7.8*
CN(CC(=O)NCCc1ccc(F)cc1)Cc1cccs1	0	-10	92	7.8*
O=C1OCCN1C(=O)[C@H]1[C@H](c2ccc([N+](=O)[O-])cc2)C(c2ccccc2)=NN1c1ccc(Br)cc1	4.8*	-2	98	-6
CCOC(=O)c1ccc(S(=O)(=O)N2CCC(C(=O)N3CCN(c4ccccc4OC)CC3)CC2)cc1	0	0	104	-3
SMILES	MsrA inhibitor	MsrA act	ABCB6 inh MLPCN	SMARCA2 activ
O=S(=O)(c1ccc(Cl)s1)N1CCC(c2cn3ccccc3n2)CC1	.	.	.	-4
COc1cc(NS(=O)(=O)c2ccc(C)cc2)c2ncccc2c1	-1	-3	99	-10
CC(C)c1cc(N=NC(N)=O)cc(C(C)C)c1O	4.6*	-6	99	-3
C=CCn1cccc(C(=O)Nc2cc(OC)ccc2OC)c1=O	4.7*	-4	97	-1
O=C(Nc1ccc(-c2nc3ccc(NC(=O)c4cccs4)cc3[nH]2)cc1)c1cccs1	3	-9	92	9.1*
COc1ccccc1Cc1c(-c2cccc(Br)c2)nc2ccc(Br)cn12	0	-12	96	7.9*
S=C(NC1CCCCC1)N1CCOCCOCCN(C(=S)NC2CCCCC2)CCOCC1	0	-2	93	-2
Cc1cccc(Nc2nc(N)c(C#N)c(CC#N)c2C#N)c1	4.6*	-5	98	-6
CC(CCCN1CCCC1)Nc1ccnc2cc(Cl)ccc12 (centres undefined)	4.8*	-1	101	-3
COc1cc(C2C3=C(CCCC3=O)Nc3[nH]n(-c4ccccc4)c(=O)c32)ccc1OC(C)=O (centres undefined)	4.6*	-4	112	-3
CC1CCCCC1C(=O)N1CCC(Oc2cccnc2)CC1 (centres undefined)	.	.	.	2
CCn1cc(C(=O)NC2CCCc3c2cnn3-c2cccc(C)c2C)cn1 (centres undefined)	-1	-2	65*	-5
CC(=O)c1cc(-c2cnn(Cc3ccccc3)c2)c(=O)n2c1CCC2	.	.	.	3
C=CCNC(=O)c1ccc(N(C)S(=O)(=O)c2ccc(OC)cc2)cc1	0	-5	61*	-4
CCCCCCSc1ccc([C@H]2N[C@@](C)(C(=O)OC)[C@H]3C(=O)N(C)C(=O)[C@@H]23)cc1	0	8.4*	93	2
Cc1ccc(O)c(NC(=O)c2cc(-c3ccccc3)on2)c1	0	-2	97	7.8*
CCOC(=O)[C@]12CCCCC/C=C\1N(CCc1ccc(Cl)cc1)C(=O)[C@H]2CC(=O)N1CCCC1	.	.	.	-3
Nc1nc(N)nc(-c2cc(F)ccc2O)n1	1	-11	101	7.9*
Cc1c(CC(=O)O)c(=O)oc2cc3c(cc12)CCC(C)(C)O3	2	-8	97	-2
O=C(NCCc1ccccc1)OCc1cn(-c2cccc(F)c2F)nn1	.	.	.	-3
COc1cccc(CNC(=O)N[C@@H](CC(C)C)C(=O)O)c1	-1	0	63*	-2
CN1[C@@H](Cc2ccccc2)COc2cccc(F)c2S1(=O)=O	.	.	.	0
COc1ccc(NC(=O)/C(Cl)=C(/Cl)S(=O)Cc2ccc(Cl)cc2)cn1 (centres undefined)	2	-3	37*	-8
O=[N+]([O-])c1ccc(/C=N/n2cnc3ccccc32)s1	2	18*	103	-4
COc1ccc(C(=O)c2ccc(N3CCOCC3)c([N+](=O)[O-])c2)cc1	4.6*	-4	104	-4
SMILES	MsrA inhibitor	MsrA act	ABCB6 inh MLPCN	SMARCA2 activ
CC1CCC2(CCC(=O)N2CCCOC(=O)c2ccccc2)CC1 (centres undefined)	.	.	.	0
CC1CCN(S(=O)(=O)c2ccc(C(=O)Nc3ccccc3-c3nc4ccccc4[nH]3)cc2)CC1	0	-4	98	9.7*
COc1ccc(C(=O)OCC(=O)Nc2ccccc2)cc1[N+](=O)[O-]	0	-6	94	3
O=C(COc1ncnc2ccccc12)c1ccc(Cl)cc1	0	-5	93	7.8*
CN1C(=O)c2cc(NC(=O)c3ccc(F)cc3)ccc2OC[C@H]2O[C@H](CC(=O)NC3CCC3)CC[C@H]21	.	.	.	-2
O=C1NC[C@@H](CCCCN2C[C@H](Cc3ccccc3)N(Cc3ccccc3)C(=O)C2=O)N(Cc2ccccc2)C1=O	0	2	96	0
O=C(Nc1ccc(C(=O)O)cc1)/C(=C\C=C\c1ccccc1)NC(=O)c1ccccc1Cl	5.8*	-7	87	2
O=C(c1cc(COc2c(F)cccc2F)on1)N1CCCCCC1	0	-5	99	7.9*
